For eight molecules, Potency results are on record in PubChem BioAssay (Tox21).

A short description of test [1]: Caspase-3/7 induction in HepG2 cells by small molecules, qHTS assay (AID 1346978). Note: nearly all actives have a fitted effect of over 15% in size. Put shortly:
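Caspase-3/7 induction was measured by Caspase-Glo 3/7 luminescence (30 min, room temperature) after a 17 hr compound exposure of wild-type HepG2 cells seeded at 2,000 per well and pre-incubated 5 hr.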
A general note: qHTS replaces the single test concentration by a dilution series.

Test [2] is described as follows: Caspase-3/7 induction in CHO-K1 cells by small molecules, qHTS assay (AID 1346980). Note: nearly all actives have a fitted effect of over 15% in size. The method in brief: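 Luminescent Caspase-Glo 3/7 read (30min, room temperature) quantified apoptosis induction. Cells were wild-type CHO-K1, treated with compound for 17hr at 37 C and 5% CO2.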
Test [3] can be described thus: Caspase-3/7 induction in HepG2 cells by small molecules, qHTS cell viability counter screen (AID 1346981). Note: series mostly up to about 92 µM; nearly all actives have a fitted effect of over 30% in size. The method in brief: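 CellTiter-Fluor fluorescence measured viability in the same wells used for Caspase-Glo 3/7. HepG2 (wild type) at 2,000 cells/well were pre-incubated 5 hr, dosed, and given reagent at 16 hr, with 1 hr further at 37C.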
Test [4] has as its target Nuclear receptor subfamily 1 group I member 2 (Homo sapiens) (UniProt O75469). Kind of test: Human pregnane X receptor (PXR) small molecule agonists, qHTS assay (AID 1346982). Note: nearly all actives have a fitted effect of over 35% in size. Note: potency is the fitted concentration of half-maximal effect. The method in brief:
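Agonist mode: luminescence from ONE-Glo after 24 h compound exposure at 37C in HepG2 cells carrying hPXR-responsive CYP3A4 luciferase, plated in charcoal-stripped serum medium 5 h beforehand.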

The target of test [5] is Acetylcholinesterase (Homo sapiens) (UniProt P22303). In words: Acetylcholinesterase (AChE) small molecule antagonists: colormetric cell-based qHTS assay (AID 1347395; calls by dose curve; note: nearly all actives have a fitted effect of over 30% in size; note: potency is the fitted concentration of half-maximal effect). Put shortly:
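Neuroblastoma line SH-SY5Y supplied the enzyme; cells were preincubated with compound for 30 min at 37 C and 5% CO2. Acetylthiocholine with DTNB was then added for 90 min at 37 C, and thiocholine was measured by colour.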

Test [6] has the same target. Kind of test: Acetylcholinesterase (AChE) small molecule antagonists: enzyme-based qHTS assay (AID 1347397; calls by dose curve; note: nearly all actives have a fitted effect of over 55% in size; note: potency is the fitted concentration of half-maximal effect). The conditions noted are these: Potency: AChE enzyme activity inhibition. Put shortly: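 Colorimetric DTNB readout of acetylthiocholine hydrolysis, 10 min at room temperature, after 30 min room-temperature exposure of 50 mU/mL recombinant human enzyme to compound; DMSO vehicle control.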

Test [7] shares this target. In words: Acetylcholinesterase (AChE) small molecule antagonists: fluorescence cell-based qHTS assay (AID 1347398; calls by dose curve; note: nearly all actives have a fitted effect of over 50% in size; note: potency is the fitted concentration of half-maximal effect). Particulars: Potency: AChE activity. Put shortly:
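Cellular AChE activity read as thiocholine from acetylthiocholine hydrolysis, detected by Thiolite Green fluorescence at 490/520 nm after 40 min at room temperature. Compounds were pre-incubated 30 min at 37 C on adherent SH-SY5Y cells.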

For test [8] the target is unchanged. Kind of test: Acetylcholinesterase (AChE) small molecule antagonists: enzyme-based qHTS assay with human liver microsomes (AID 1347399; calls by dose curve; note: nearly all actives have a fitted effect of over 60% in size; note: potency is the fitted concentration of half-maximal effect). The conditions noted are these: Potency: qHTS inhibition. Put shortly:
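Recombinant human AChE (50 mU/mL in the enzyme mix) and human liver microsomes (0.25 mg/mL final) were preincubated with compound and NADPH (0.25 mg/mL final) for 30 min at 37 C. Acetylthiocholine/DTNB was then added; thiocholine was read colorimetrically after 10 min at room temperature.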

The target of test [9] is Cytochrome P450 2D6 (Homo sapiens) (UniProt P10635). In words: Cytochrome P450 Family 2 Subfamily D Member 6 (CYP2D6) small molecule antagonists: luciferase reporter qHTS assay (AID 1671196). Note: nearly all actives have a fitted effect of over 50% in size. Note: potency is the fitted concentration of half-maximal effect. Put shortly:
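CYP2D6 activity was followed as luminescence from its luciferin product after a 1 h NADPH-driven reaction at room temperature. Enzyme-substrate mix and compound were pre-incubated for 10 min, and the signal was read 20 min after adding detection reagent.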

Test [10] has as its target Cytochrome P450 2C19 (Homo sapiens) (UniProt P33261). In words: Cytochrome P450 Family 2 Subfamily C Member 19 (CYP2C19) small molecule antagonists: luciferase reporter qHTS assay (AID 1671197). Note: nearly all actives have a fitted effect of over 65% in size. Note: potency is the fitted concentration of half-maximal effect. The method in brief: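 P450-Glo CYP2C19 screening system; proluciferin substrate; DMSO compound stocks; 10 min RT preincubation; NADPH regeneration, 1 h at 37C; luciferin detection reagent, 20 min RT; luminescence as RLU.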
On the technique in general: In a reporter assay the amount or activity of a reporter protein is the signal.

The target of test [11] is Cytochrome P450 2C9 (Homo sapiens) (UniProt P11712). In words: Cytochrome P450 Family 2 Subfamily C Member 9 (CYP2C9) small molecule antagonists: luciferase reporter qHTS assay (AID 1671198). Note: nearly all actives have a fitted effect of over 50% in size. Note: potency is the fitted concentration of half-maximal effect. The method in brief:
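Enzyme-substrate mix preincubated with compound 10 min at room temperature; reaction started with NADPH regeneration solution, 1 h 37C. Luminescent luciferin product read after 20 min detection reagent.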

For test [12], the target named is Cytochrome P450 1A2 (Homo sapiens) (UniProt P05177). In words: Cytochrome P450 Family 1 Subfamily A Member 2 (CYP1A2) small molecule antagonists: luciferase reporter qHTS assay (AID 1671199). Note: nearly all actives have a fitted effect of over 50% in size. Note: potency is the fitted concentration of half-maximal effect. Put shortly:
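Luminescence from luciferin formed by CYP1A2 from a proluciferin substrate, read 20 min after detection reagent. Compound was pre-incubated 10 min with enzyme-substrate, and reaction started with NADPH regeneration solution for 1 h at room temperature; furafylline control.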

For test [13], the target named is Voltage-gated inwardly rectifying potassium channel KCNH2 (Homo sapiens) (UniProt Q12809). Kind of test: Human Ether-a-go-go-Related Gene (hERG) channel small molecule antagonists: fluorescence cell-based qHTS assay (AID 1671200). Note: nearly all actives have a fitted effect of over 50% in size. Note: potency is the fitted concentration of half-maximal effect. The method in brief:
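Measured: Tl+ flux via fluorescence (480/540 nm) in hERG-expressing U2OS cells after 1 h dye loading at room temperature.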
On the technique in general: Block of hERG is tested as a sign of cardiac risk.

Test [14] addresses Cytochrome P450 3A4 (Homo sapiens) (UniProt P08684). In words: Cytochrome P450 Family 3 Subfamily A Member 4 (CYP3A4) small molecule antagonists: luciferase reporter qHTS assay (AID 1671201). Note: nearly all actives have a fitted effect of over 50% in size. Note: potency is the fitted concentration of half-maximal effect. Put shortly: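 Setup: enzyme-substrate mix, compound pin transfer, 10 min RT. Reaction: NADPH regeneration solution, 1 h RT. Readout: detection reagent stops turnover, luminescence measured after 20 min, expressed in relative luminescence units.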

Test [15] is described as follows: Caspase-3/7 induction in CHO-K1 cells by small molecules, qHTS cell viability counter screen (AID 1346979). Note: potency is the fitted concentration of half-maximal effect; nearly all actives have a fitted effect of over 35% in size. The method in brief:
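To flag cytotoxic compounds, treated CHO-K1 wild-type cells were given CellTiter-Fluor at 16hr and read fluorescently after 1hr at 37C; the caspase-3/7 luminescence was measured in these same wells.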

The structures appear in SMILES notation. A number with no mark means an inactive call. Results filed as inconclusive are left out. Calls of active or inactive are those of the source. Unless noted, calls come from the whole dose curve; as a rule, active = well fitted curve in the direction sought with a large enough effect in the repeat runs; inconclusive = weak or mixed curves; inactive = no such curve, though single readings can be large; an effect the other way counts as inactive or inconclusive.

Sequence of Cytochrome P450 2C9 (Homo sapiens) (P11712 whole entry, looked up): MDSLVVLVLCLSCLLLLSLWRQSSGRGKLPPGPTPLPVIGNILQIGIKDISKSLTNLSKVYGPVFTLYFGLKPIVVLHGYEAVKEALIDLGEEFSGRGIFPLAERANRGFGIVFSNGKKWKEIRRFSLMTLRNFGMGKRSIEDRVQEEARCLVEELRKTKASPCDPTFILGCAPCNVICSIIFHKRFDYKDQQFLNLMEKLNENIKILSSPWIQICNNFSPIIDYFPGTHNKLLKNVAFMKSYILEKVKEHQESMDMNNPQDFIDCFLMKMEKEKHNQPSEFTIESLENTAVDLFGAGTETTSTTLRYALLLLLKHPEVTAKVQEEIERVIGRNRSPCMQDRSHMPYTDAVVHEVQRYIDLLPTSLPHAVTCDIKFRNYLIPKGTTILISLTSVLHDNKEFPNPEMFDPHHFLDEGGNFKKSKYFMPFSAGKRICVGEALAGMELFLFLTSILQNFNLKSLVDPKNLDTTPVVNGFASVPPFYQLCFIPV
Sequence of Cytochrome P450 2C19 (Homo sapiens) (P33261 whole entry, looked up): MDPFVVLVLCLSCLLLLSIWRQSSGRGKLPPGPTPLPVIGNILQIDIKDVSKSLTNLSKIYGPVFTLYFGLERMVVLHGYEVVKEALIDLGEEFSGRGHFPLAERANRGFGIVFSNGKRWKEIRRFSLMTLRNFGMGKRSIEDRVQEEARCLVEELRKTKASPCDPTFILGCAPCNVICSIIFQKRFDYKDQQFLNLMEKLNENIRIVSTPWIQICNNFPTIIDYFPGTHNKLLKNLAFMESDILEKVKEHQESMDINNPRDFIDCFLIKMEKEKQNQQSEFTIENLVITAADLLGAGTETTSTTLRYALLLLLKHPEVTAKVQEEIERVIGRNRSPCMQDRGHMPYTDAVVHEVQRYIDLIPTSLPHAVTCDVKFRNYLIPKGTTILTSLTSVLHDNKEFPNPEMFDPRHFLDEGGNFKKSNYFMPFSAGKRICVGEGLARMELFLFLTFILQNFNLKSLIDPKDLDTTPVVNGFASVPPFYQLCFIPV
Sequence of Voltage-gated inwardly rectifying potassium channel KCNH2 (Homo sapiens) (Q12809 whole entry, looked up): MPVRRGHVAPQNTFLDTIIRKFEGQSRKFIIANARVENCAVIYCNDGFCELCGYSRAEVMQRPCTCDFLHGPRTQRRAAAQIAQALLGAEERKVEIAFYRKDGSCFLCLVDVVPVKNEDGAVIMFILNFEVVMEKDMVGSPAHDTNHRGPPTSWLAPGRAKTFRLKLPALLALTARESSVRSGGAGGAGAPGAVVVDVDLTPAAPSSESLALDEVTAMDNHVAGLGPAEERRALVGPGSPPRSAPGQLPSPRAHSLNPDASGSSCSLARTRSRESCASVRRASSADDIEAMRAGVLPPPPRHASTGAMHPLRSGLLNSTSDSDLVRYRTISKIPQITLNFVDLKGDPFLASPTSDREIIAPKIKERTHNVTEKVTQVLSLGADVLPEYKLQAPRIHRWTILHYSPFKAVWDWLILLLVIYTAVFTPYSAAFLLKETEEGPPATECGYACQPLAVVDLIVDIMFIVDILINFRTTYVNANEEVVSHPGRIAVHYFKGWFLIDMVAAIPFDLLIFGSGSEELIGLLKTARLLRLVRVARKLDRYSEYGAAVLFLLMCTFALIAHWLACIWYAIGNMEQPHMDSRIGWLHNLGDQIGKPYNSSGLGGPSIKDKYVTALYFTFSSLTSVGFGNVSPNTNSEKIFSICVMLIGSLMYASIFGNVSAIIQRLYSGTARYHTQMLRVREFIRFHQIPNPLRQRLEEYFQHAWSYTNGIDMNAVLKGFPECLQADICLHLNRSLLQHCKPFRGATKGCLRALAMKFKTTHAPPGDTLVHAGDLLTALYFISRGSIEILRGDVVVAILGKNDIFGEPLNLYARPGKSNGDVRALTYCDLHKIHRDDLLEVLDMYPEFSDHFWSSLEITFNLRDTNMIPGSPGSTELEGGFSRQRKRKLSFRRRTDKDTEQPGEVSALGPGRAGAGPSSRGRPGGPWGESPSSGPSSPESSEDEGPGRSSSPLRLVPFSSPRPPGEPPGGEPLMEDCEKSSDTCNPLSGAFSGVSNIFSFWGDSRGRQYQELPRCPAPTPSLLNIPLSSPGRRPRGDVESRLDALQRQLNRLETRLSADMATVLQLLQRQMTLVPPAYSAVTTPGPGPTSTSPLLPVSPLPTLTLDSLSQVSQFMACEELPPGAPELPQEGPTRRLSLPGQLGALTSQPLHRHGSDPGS
Sequence of Acetylcholinesterase (Homo sapiens) (P22303 whole entry, looked up): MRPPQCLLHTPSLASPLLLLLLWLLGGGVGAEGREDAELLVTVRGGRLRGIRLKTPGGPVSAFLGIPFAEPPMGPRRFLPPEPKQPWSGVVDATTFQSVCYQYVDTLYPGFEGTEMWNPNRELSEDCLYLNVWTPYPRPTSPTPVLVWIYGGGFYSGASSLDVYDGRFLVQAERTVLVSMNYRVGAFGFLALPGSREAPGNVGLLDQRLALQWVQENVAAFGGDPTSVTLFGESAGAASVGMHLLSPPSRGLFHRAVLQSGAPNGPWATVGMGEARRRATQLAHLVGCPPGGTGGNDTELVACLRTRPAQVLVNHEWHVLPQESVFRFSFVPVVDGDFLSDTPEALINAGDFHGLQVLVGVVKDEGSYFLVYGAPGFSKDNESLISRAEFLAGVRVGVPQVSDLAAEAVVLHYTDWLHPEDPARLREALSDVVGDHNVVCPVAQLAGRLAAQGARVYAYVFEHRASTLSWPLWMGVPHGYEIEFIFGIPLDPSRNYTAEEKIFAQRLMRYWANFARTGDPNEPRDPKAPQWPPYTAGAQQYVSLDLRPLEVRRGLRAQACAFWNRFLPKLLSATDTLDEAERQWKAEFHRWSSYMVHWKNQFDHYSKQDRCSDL
Sequence of Cytochrome P450 1A2 (Homo sapiens) (P05177 whole entry, looked up): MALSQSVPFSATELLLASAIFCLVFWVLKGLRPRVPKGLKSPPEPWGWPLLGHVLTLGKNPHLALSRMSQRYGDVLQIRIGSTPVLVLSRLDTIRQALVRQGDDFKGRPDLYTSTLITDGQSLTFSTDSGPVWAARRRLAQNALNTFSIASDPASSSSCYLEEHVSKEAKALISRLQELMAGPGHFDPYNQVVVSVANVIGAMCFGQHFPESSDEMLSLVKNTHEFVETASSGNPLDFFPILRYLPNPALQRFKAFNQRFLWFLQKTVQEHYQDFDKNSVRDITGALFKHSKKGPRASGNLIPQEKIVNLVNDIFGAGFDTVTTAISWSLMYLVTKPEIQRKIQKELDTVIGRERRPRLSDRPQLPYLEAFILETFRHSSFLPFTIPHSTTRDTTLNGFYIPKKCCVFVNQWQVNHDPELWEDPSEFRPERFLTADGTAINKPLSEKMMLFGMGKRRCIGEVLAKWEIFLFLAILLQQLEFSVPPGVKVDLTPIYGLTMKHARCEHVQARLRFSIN
Sequence of Nuclear receptor subfamily 1 group I member 2 (Homo sapiens) (O75469 whole entry, looked up): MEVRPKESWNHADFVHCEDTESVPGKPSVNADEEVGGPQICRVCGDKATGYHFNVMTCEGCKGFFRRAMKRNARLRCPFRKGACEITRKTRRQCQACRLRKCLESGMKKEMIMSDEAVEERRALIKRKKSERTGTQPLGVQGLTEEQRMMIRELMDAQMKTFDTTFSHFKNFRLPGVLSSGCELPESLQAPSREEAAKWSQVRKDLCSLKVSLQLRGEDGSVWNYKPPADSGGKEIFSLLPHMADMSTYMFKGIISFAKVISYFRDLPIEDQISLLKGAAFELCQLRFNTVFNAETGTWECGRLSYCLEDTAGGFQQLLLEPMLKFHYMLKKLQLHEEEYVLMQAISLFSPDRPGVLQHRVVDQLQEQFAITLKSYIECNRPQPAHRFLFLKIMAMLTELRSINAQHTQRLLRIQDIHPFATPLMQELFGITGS
Sequence of Cytochrome P450 3A4 (Homo sapiens) (P08684 whole entry, looked up): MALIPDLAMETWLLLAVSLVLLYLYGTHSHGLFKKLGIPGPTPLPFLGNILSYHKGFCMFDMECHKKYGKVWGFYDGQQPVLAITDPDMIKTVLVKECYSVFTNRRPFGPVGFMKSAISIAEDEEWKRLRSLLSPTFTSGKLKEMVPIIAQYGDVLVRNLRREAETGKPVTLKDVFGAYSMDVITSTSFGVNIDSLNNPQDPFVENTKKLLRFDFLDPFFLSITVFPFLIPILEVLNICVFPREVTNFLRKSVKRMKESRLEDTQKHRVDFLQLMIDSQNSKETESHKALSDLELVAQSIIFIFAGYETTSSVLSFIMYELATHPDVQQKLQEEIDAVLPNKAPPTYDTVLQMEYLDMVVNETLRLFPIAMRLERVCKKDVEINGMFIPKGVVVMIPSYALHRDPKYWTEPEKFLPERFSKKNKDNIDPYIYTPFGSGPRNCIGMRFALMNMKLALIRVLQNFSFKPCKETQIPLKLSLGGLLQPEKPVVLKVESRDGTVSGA
Sequence of Cytochrome P450 2D6 (Homo sapiens) (P10635 whole entry, looked up): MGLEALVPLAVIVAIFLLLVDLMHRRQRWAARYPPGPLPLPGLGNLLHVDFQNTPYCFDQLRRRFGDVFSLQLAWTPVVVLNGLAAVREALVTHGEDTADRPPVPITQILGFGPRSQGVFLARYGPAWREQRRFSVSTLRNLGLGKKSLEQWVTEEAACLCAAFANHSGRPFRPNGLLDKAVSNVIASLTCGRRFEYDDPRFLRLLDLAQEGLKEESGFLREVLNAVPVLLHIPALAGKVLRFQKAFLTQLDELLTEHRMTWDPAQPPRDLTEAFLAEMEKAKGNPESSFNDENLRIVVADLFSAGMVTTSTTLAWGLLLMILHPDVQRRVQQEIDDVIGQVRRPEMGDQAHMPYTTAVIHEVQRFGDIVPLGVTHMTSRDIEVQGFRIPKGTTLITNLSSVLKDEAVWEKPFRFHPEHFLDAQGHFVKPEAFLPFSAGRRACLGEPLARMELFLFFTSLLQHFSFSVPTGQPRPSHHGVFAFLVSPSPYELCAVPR

Consider `c1ccc2nc(N3CCNCC3)ccc2c1`, for which the Potency result in test [1], in [2], in [3], in test [4], in test [5] and in [6] was “inactive” throughout. The Potency entry in test [7], in [8], in test [9], in test [10], in test [11] and in test [13] was “inactive” in each case. The Potency in test [12] is 1.23 µM (active).
In the case of `O=[N+]([O-])C(Br)Br`, the Potency result in [1], in test [2], in [3], in test [4], in test [5] and in test [6] was “inactive” in each case. For the same molecule, the Potency result in [7], in test [8], in test [9], in test [10], in test [11] and in [13] was “inactive” throughout. Also, in test [14], the Potency entry was “inactive”.
`CO/N=C(\C(=O)OC)c1ccccc1CO/N=C(\C)c1cccc(C(F)(F)F)c1`: the Potency result in test [1], in test [2], in test [5], in [7], in [8] and in test [13] was “inactive” in each case. Further, the Potency is 0.137 µM (active) in test [15]; 0.686 µM (active) in [4]; 3.56 µM (active) in test [10]; 8.94 µM (active) in test [11]; 17.8 µM (active) in test [12].
Take `CCOP(=S)(OCC)SC(CCl)N1C(=O)c2ccccc2C1=O` (stereo not drawn): the Potency entry in test [1], in test [2], in test [3] and in test [13] was “inactive” in each case. Besides, the Potency in test [4] is 4.33 µM (active); in test [5], 31.7 µM (active); in test [6] it was 63.3 µM (active); in [7], 10 µM (active); in test [8] it was 1.42 µM (active); in test [9], 39.9 µM (active). The Potency was 0.399 µM (active) in test [10], 1.12 µM (active) in [11] and 1.59 µM (active) in test [14].
`CSC(=O)c1c(C(F)F)nc(C(F)(F)F)c(C(=O)SC)c1CC(C)C`: the Potency entry in [1], in [2], in test [3], in test [5], in test [6] and in test [7] was “inactive” each time. Moreover, the Potency result in [8] and in [9] was “inactive” in each case. In addition, the Potency in test [4] was 4.83 µM (active); in [10] it was 3.15 µM (active); in test [11] it was 9.97 µM (active); in test [12], 3.15 µM (active); in test [14] it was 6.29 µM (active).
For the molecule `Brc1ccc(Oc2ccc(Br)cc2Br)c(Br)c1`, the Potency result in test [1], in test [2], in [3], in [5], in test [6] and in test [7] was “inactive” in each case. The Potency result in test [8], in [9], in [13] and in [14] was “inactive” throughout. In addition, the Potency in test [4] was 30.7 µM (active); in test [10] it was 0.142 µM (active); in [11] it was 12.6 µM (active); in test [12], 12.6 µM (active).
On to `C[C@H]1[C@H](c2ccc(Cl)cc2)SC(=O)N1C(=O)NC1CCCCC1`, for which the Potency result in [1], in [2], in [3], in [5], in test [6] and in test [7] was “inactive” each time. Further, the Potency entry in test [8] and in [9] was “inactive” in each case. The Potency in test [4] is 6.86 µM (active); in test [10], 5.03 µM (active); in [11], 10 µM (active); in test [12], 35.6 µM (active); in test [13] it was 38.9 µM (active); in test [14], 7.96 µM (active).
As for `O=C(NC(=O)c1c(F)cccc1F)Nc1ccc(Oc2ccc(C(F)(F)F)cc2Cl)cc1F`, the Potency result in test [1], in test [2], in [5], in test [6], in test [7] and in [8] was “inactive” each time. Besides, the Potency result in test [12] and in test [14] was “inactive” each time. For the same molecule, the Potency in test [15] was 61.1 µM (active); in test [4], 19.3 µM (active); in test [11], 25.2 µM (active); in test [13], 34.7 µM (active).
